A selection: hits, their analogues and other compounds. The true share with any hit is near 12%.
AMA1-RON2 inh = AMA1-RON2 (P. falciparum) interaction inhibition; AlphaScreen AMA1-biotinylated RON2 peptide binding; Potency, µM (doses to about 58.2 µM), for the others: at the top dose activity change, negative = inhibition, usual class: inhibitors; 0.2% of 360,000 active; AID 720542;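 note: 0% = vehicle wells and -100% = peptide control; nearly all actives have a fitted effect of over 45% in size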
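AMA1 (3D7) with his tag at 25 nM final met compounds first, then biotinylated RON2 peptide at 25 nM; detection used donor plus acceptor beads, 10 µg/mL apiece, read by AlphaScreen after 30 min at room temperature.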
HCV inhibitor = HCV inhibition. Huh7.5.1 HCVcc-Cre infection, luciferase reporter, 44 h. Potency, µM (titrated, usually from 41.8 µM), inactives show at the highest dose activity change, negative = inhibition, actives largely listed as inhibitors. 3.4% of 340,000 active. AID 651820; note: % is set by controls: 0 for no effect and ±100 for the full control effect
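1,000 cells/well; 4 h culture; + compound; + HCVcc-Cre (~0.5 moi); 44 h; luciferase substrate, RT 15 min; read 15 sec.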
Pf growth 96h = inhibits malaria parasite growth, 96 h. 6.9% of 320,000 active. Potency, µM (titrated, usually from 28.7 µM), without a hit: at the highest dose activity change, negative = inhibition, usual class: inhibitors. P. falciparum luciferase reporter growth, 96 h; note: % is set by controls: 0 for no effect and ±100 for the full control effect
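Erythrocytes infected with luciferase-expressing P. falciparum were dispensed at 2% hematocrit and 0.05% parasitemia (final), then incubated with compounds 96 hours at 37 C in 5% CO2. Luminescence after detection reagent addition reported growth.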
SARS PLP yeast = blocks SARS-CoV papain-like protease in a yeast assay | S. cerevisiae expressing SARS-CoV PLpro, growth rescue | Potency, µM (series often up to 32.9 µM), for inactives: at the top dose activity, positive = growth rescue, actives largely listed as activators | 0.19% of 330,000 active | AID 485353; calls by dose curve; note: 0% is about no effect; nearly all actives have a fitted effect of over 55% in size
Pf growth 48h = P. falciparum growth inhibition at 48 hours (one generation); AID 504832; P. falciparum luciferase growth in erythrocytes, 48 h; Potency, µM (series often up to 28.7 µM), for inactives: at the top dose activity change, negative = inhibition, most hits filed as inhibitors; 5.9% of 310,000 active; note: % is set by controls: 0 for no effect and ±100 for the full control effect
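In quantitative HTS format, infected erythrocytes bearing luciferase-reporter parasites were treated for a single generation at 37 C. Luminescence after adding detection reagent served as the growth measure.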
NS1 function inh = inhibitors of influenza NS1 protein function; 0.4% of 270,000 active; Potency, µM (highest dose often 46.1 µM), without a hit: top-dose activity, positive = more growth; AID 2326; calls by dose curve; note: actives are rising curves; nearly all actives have a fitted effect of over 50% in size
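Compounds were scored for reversing the slow growth caused by influenza A NS1 in S. cerevisiae, measured by optical density at 600 nm. Assay medium contained 2% galactose at pH 6.0; NS1-free yeast of the same strain were the positive control.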
* = called active by the depositor; [ ] = remark or other dose. Unless noted, calls come from the whole dose curve; as a rule, active = well fitted curve in the direction sought with a large enough effect; inconclusive = small, poorly fitted or top-dose-only effect, or another doubt; inactive = no such curve, though single readings can be large; an effect the other way counts as inactive or inconclusive. Potency is the fitted concentration of half-maximal effect.

For Cc1ccc(S(=O)(=O)N2CCC(Oc3cccc(C(F)(F)F)c3)CC2)cc1 the results were AMA1-RON2 inh 9%, HCV inhibitor inconclusive, Pf growth 96h 2.3µM*, SARS PLP yeast -1%, Pf growth 48h 2% and NS1 function inh 7%.
CCOC(=O)C1=C(COC(=O)Cc2ccccc2[N+](=O)[O-])NC(=O)NC1C (stereo not given) was read as AMA1-RON2 inh 5%.
COc1cc(OC)cc(C(=O)NCCNC(=O)c2ccccn2)c1 was read as AMA1-RON2 inh 21%, HCV inhibitor 9%, Pf growth 96h 19%, SARS PLP yeast 1%, Pf growth 48h -5% and NS1 function inh 2%.
For CN(C)CCN(Cc1ccco1)c1ccccn1 the results were AMA1-RON2 inh -2% and HCV inhibitor 2%.
`O=C(O)c1cccc(S(=O)(=O)N2CCN(C(c3ccccc3)c3ccccc3)CC2)c1` gave AMA1-RON2 inh -8%, HCV inhibitor 3%, Pf growth 96h 13µM*, SARS PLP yeast 0% and Pf growth 48h 10µM*.
COc1ccccc1OCCNC(=O)c1ccc(NC(=O)CC2SC(N3CCCC3)=NC2=O)cc1 (stereo not given) was read as AMA1-RON2 inh -12% and HCV inhibitor -11%.
NC(=O)NC(=O)C(c1ccccc1)N1CCN(S(=O)(=O)Cc2ccccc2)CC1 (stereo not given) was read as AMA1-RON2 inh -22%, HCV inhibitor 21%, Pf growth 96h 7%, SARS PLP yeast -1% and Pf growth 48h -4%.
`Cc1cc(N2C(=O)C(O)=C(C(=O)c3cccs3)C2c2ccc(F)cc2)no1` (stereo not given) gave AMA1-RON2 inh -14%, HCV inhibitor 12%, Pf growth 96h 52%, SARS PLP yeast 0%, Pf growth 48h 39% and NS1 function inh 4%.
`CCN(CC(=O)NC(C)(C)C)Cc1nc2c(Br)cc(Br)cc2c(=O)[nH]1` gave AMA1-RON2 inh 77%, HCV inhibitor inconclusive, Pf growth 96h 9.3µM*, SARS PLP yeast 0%, Pf growth 48h 12µM* and NS1 function inh -2%.
Cc1ccccc1C(=O)OCn1nnc2ccccc2c1=O was read as AMA1-RON2 inh 6%, HCV inhibitor 9%, Pf growth 96h 8.3µM*, SARS PLP yeast inconclusive, Pf growth 48h -1% and NS1 function inh -10%.
CCN(CC)CCC(c1cc(OC)c(OC)c(OC)c1)c1c(OC)cc(OC)c2c(C)cc(=O)oc12 (stereo not given) was read as AMA1-RON2 inh -2%, HCV inhibitor 7%, Pf growth 96h inconclusive, SARS PLP yeast 3%, Pf growth 48h 9.3µM* and NS1 function inh 0%.
COc1ccc(Cc2noc(CN3CCN(Cc4cccc(Cl)c4)CC3)n2)cc1OC was read as AMA1-RON2 inh 4%, HCV inhibitor inconclusive, Pf growth 96h 8.3µM*, SARS PLP yeast -1%, Pf growth 48h inconclusive and NS1 function inh 4%.
For Cc1c(C(=O)N2CCCCC2)c(S(=O)(=O)NCCc2ccc(Cl)cc2)c(C)n1C the results were AMA1-RON2 inh -7%, HCV inhibitor 0%, Pf growth 96h 12%, SARS PLP yeast -2%, Pf growth 48h 4% and NS1 function inh -8%.
Screening CC(C(=O)NC1CCCC1)N(C(=O)c1ccc(-c2ccccc2)[nH]1)c1ccccc1F (stereo not given) returned AMA1-RON2 inh -28%, HCV inhibitor -49%, Pf growth 96h inconclusive, SARS PLP yeast -16%, Pf growth 48h 13µM* and NS1 function inh inconclusive.
`CCOC(=O)c1cnn2c1[nH]c(=O)c1ccccc12` gave AMA1-RON2 inh -8%, HCV inhibitor 10%, Pf growth 96h 9.3µM*, SARS PLP yeast -2%, Pf growth 48h 31% and NS1 function inh -10%.
Screening Cc1ccccc1CN1CCC(Oc2ccc(C(=O)N3CCCC3)cc2)CC1 returned AMA1-RON2 inh 2%, HCV inhibitor -7%, Pf growth 96h 74%, SARS PLP yeast 0%, Pf growth 48h inconclusive and NS1 function inh 2%.
CC(C)(C)C(=O)Cn1ncc(Br)c(Br)c1=O was read as AMA1-RON2 inh 4%, HCV inhibitor 10µM*, Pf growth 96h 7%, SARS PLP yeast -1%, Pf growth 48h -31% and NS1 function inh -7%.
For Cc1ccc(NC(=O)C2OCCc3ccccc32)cc1Cl (stereo not given) the results were AMA1-RON2 inh 13%, HCV inhibitor -7%, Pf growth 96h 8.3µM*, SARS PLP yeast -3%, Pf growth 48h -7% and NS1 function inh -7%.
Screening O=C(O)CNS(=O)(=O)c1ccc(C2CCCCC2)cc1 returned AMA1-RON2 inh -9%, HCV inhibitor 18%, Pf growth 96h 0.47µM*, SARS PLP yeast 2% and Pf growth 48h 4%[5.75 µM].
COc1ccc(C(C)(NC(C)=O)c2nc(-c3cc(F)cc(F)c3)cs2)cc1 (stereo not given) was read as AMA1-RON2 inh -7%.
Screening CCN(CC)S(=O)(=O)c1ccc(OCC(=O)NC(=O)Cc2ccccc2)c([N+](=O)[O-])c1 returned AMA1-RON2 inh -17%, HCV inhibitor 11%, Pf growth 96h inconclusive, SARS PLP yeast 5% and Pf growth 48h 3%.
Screening COc1ccc(N=NC2C(=O)N(c3ccccc3)N=C2C)cc1 (stereo not given) returned AMA1-RON2 inh -22%, HCV inhibitor inconclusive, Pf growth 96h 2.6µM*, SARS PLP yeast 1%, Pf growth 48h 87% and NS1 function inh 2%.
`CC(OC(=O)Cn1[nH]c(=O)c2ccccc2c1=O)C(=O)c1ccccc1` (stereo not given) gave AMA1-RON2 inh 0%, HCV inhibitor 2%, Pf growth 96h -8%, SARS PLP yeast 7%, Pf growth 48h -1% and NS1 function inh 22%.
Screening COc1cccc(C(=O)Nc2ccc(C(=O)c3ccccc3)cc2)c1 returned AMA1-RON2 inh -2%, HCV inhibitor 10µM*, Pf growth 96h inconclusive, SARS PLP yeast -7%, Pf growth 48h 3% and NS1 function inh -25%.
For CCOc1ccccc1CNC(=O)C1CCCN(c2nnc(C)c3c(C)n(-c4ccccc4)nc23)C1 (stereo not given) the results were AMA1-RON2 inh 15%, HCV inhibitor inconclusive, Pf growth 96h 38%, SARS PLP yeast 19%, Pf growth 48h 13µM* and NS1 function inh -7%.
For CCOc1ccc(-n2c([S-])c(C(=O)Nc3ccc(S(=O)(=O)N4CCOCC4)cc3)[n+]3cc(C(N)=O)ccc23)cc1 the results were AMA1-RON2 inh 6%, HCV inhibitor 9%, Pf growth 96h inconclusive, SARS PLP yeast 0%, Pf growth 48h 12µM* and NS1 function inh 3%.
`O=[N+]([O-])c1ccc2c(c1)C(N1CCN(CCO)CC1)Cc1ccc(F)cc1S2` (stereo not given) gave AMA1-RON2 inh -12%.

Screens as filed in PubChem BioAssay.
